The source of these data is publication PMC8384837, “Expanding the binding specificity for RNA recognition by a PUF domain”.

Residue numbers refer to the chain shown, from its start.

Common to all, as to assay: yeast three-hybrid, YBZ-1, SC-Leu-His + 0.5 mM 3-AT, 4 days
Conditions in all cases: tags: N-Gal4 AD-HA kept; label: inside an RPR1-promoter hybrid RNA with tandem MS2 sites; ssRNA

The target of experiment [1] is PUM1 PUF domain R7-RGK (Homo sapiens, UniProt Q14671 828-1176, S1079R;N1080G;E1083K). A digest of the protocol:
(§1)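 The interaction score is the log change in how often each variant appears, from input to selection. Frequencies came from PCR-amplified, Illumina-sequenced repeat regions of Pumilio-1 PUF domain libraries grown in strain YBZ-1 (LexA–MS2 coat fusion, HIS3 reporter) alongside matching RNA elements. Input plates were SC-Leu and selection plates were SC-Leu-His + 0.5 mM 3-AT, each for four days, and the log2 calculation used a pseudocount of 1 where a variant was absent.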

Experiment [2] concerns the target PUM1 PUF domain R8-RYP (Homo sapiens, UniProt Q14671 828-1176, N1122R;Q1126P). A digest of the protocol: as §1
The target in experiment [3] is PUM1 PUF domain R5-AYF (Homo sapiens, UniProt Q14671 828-1176, C1007A;R1008Y;Q1011F). A digest of the protocol: as §1
For experiment [4], the target named is PUM1 PUF domain R5-GSR (Homo sapiens, UniProt Q14671 828-1176, C1007G;R1008S;Q1011R). A digest of the protocol:
as §1

In experiment [5] the target is T1, PUM1 PUF domain R6-IYK (Homo sapiens, UniProt Q14671 828-1176, N1043I;Q1047K).
T1 sequence: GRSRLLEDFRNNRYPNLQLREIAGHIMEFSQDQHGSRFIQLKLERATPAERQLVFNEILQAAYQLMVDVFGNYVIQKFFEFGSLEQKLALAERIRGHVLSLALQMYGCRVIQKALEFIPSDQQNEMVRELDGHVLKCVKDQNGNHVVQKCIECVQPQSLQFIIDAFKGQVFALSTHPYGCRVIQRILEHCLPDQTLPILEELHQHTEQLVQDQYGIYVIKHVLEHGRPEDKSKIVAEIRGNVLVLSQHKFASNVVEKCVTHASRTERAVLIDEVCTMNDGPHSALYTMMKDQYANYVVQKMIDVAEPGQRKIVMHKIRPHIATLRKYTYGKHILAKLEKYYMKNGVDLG
The procedure, abridged: as §1

Experiment [6] addresses PUM1 PUF domain R4-PFY (Homo sapiens, UniProt Q14671 828-1176, N971P;H972F;Q975Y). The procedure, abridged: as §1
Experiment [7] addresses PUM1 PUF domain R5-ERF (Homo sapiens, UniProt Q14671 828-1176, C1007E;Q1011F). The procedure, abridged: as §1
For experiment [8], the target named is T2, PUM1 PUF domain R6-GFK (Homo sapiens, UniProt Q14671 828-1176, N1043G;Y1044F;Q1047K).
T2 sequence: T1 sequence with I216G, Y217F
A digest of the protocol: as §1

Experiment [9] addresses PUM1 PUF domain R5-SQG (Homo sapiens, UniProt Q14671 828-1176, C1007S;R1008Q;Q1011G). The procedure, abridged: as §1
Experiment [10] has as its target PUM1 PUF domain R3-TIE (Homo sapiens, UniProt Q14671 828-1176, C935T;R936I;Q939E). The procedure, abridged:
as §1

As for “GGCUAGAACUAGUGGAUCCCCCGGCGCCCGGCGGCUCGAGCCCGGGUAAGUCUAAAUAGUCUGCAUGCCGCCGGGCGCCAUGCCUGCAGGUCGACUCUAGAAAACAUG”, the binding signal in experiment [1] is 5.3 log2 enrichment (interaction score).
Take “GGCUAGAACUAGUGGAUCCCCCGGCGCCCGGCGGCUCGAGCCCGGGUAAGCGUAAAUAGUCUGCAUGCCGCCGGGCGCCAUGCCUGCAGGUCGACUCUAGAAAACAUG”: the binding signal in [2] is 6.03 log2 enrichment (interaction score).
Turning to “GGCUAGAACUAGUGGAUCCCCCGGCGCCCGGCGGCUCGAGCCCGGGUAAGUGUAAAUAGUCUGCAUGCCGCCGGGCGCCAUGCCUGCAGGUCGACUCUAGAAAACAUG”, the binding signal in [3] was 3.62 log2 enrichment (interaction score); in experiment [2], 4.32 log2 enrichment (interaction score); in [4], 1.75 log2 enrichment (interaction score); in experiment [5], 2.06 log2 enrichment (interaction score); in [6] it was 5.35 log2 enrichment (interaction score); in experiment [7], 2.71 log2 enrichment (interaction score). The binding signal in experiment [8] is 2.55 log2 enrichment (interaction score).
Consider “GGCUAGAACUAGUGGAUCCCCCGGCGCCCGGCGGCUCGAGCCCGGGUAAGUGUGAAUAGUCUGCAUGCCGCCGGGCGCCAUGCCUGCAGGUCGACUCUAGAAAACAUG”, for which the binding signal in experiment [9] is 3.41 log2 enrichment (interaction score).
Take “GGCUAGAACUAGUGGAUCCCCCGGCGCCCGGCGGCUCGAGCCCGGGUAAGUGUAUAUAGUCUGCAUGCCGCCGGGCGCCAUGCCUGCAGGUCGACUCUAGAAAACAUG”: in [6], the binding signal is 3.71 log2 enrichment (interaction score).
Consider “GGCUAGAACUAGUGGAUCCCCCGGCGCCCGGCGGCUCGAGCCCGGGUAAGUGUUAAUAGUCUGCAUGCCGCCGGGCGCCAUGCCUGCAGGUCGACUCUAGAAAACAUG”, for which the binding signal in experiment [9] was 0.27 log2 enrichment (interaction score); in experiment [4] it was 3.01 log2 enrichment (interaction score); in experiment [7], 3.92 log2 enrichment (interaction score).
Consider “GGCUAGAACUAGUGGAUCCCCCGGCGCCCGGCGGCUCGAGCCCGGGUAAGUGUAAGUAGUCUGCAUGCCGCCGGGCGCCAUGCCUGCAGGUCGACUCUAGAAAACAUG”, for which the binding signal in [10] was 4.39 log2 enrichment (interaction score).
As for “GGCUAGAACUAGUGGAUCCCCCGGCGCCCGGCGGCUCGAGCCCGGGUAAGUGUCAAUAGUCUGCAUGCCGCCGGGCGCCAUGCCUGCAGGUCGACUCUAGAAAACAUG”, the binding signal is 5.07 log2 enrichment (interaction score) in [4] and 3.35 log2 enrichment (interaction score) in experiment [7].
Regarding “GGCUAGAACUAGUGGAUCCCCCGGCGCCCGGCGGCUCGAGCCCGGGUAAGUUUAAAUAGUCUGCAUGCCGCCGGGCGCCAUGCCUGCAGGUCGACUCUAGAAAACAUG”, the binding signal in experiment [1] is 6.69 log2 enrichment (interaction score).
